These results are taken from PubChem BioAssay (NCATS).

The source made the active and inactive calls. Calls come from the whole dose curve; as a rule, active = well fitted curve in the direction sought with a large enough effect; inactive = no such curve, though single readings can be large or run the other way.

The nature of the assay: qHTS for small molecule inhibitors of Yes1 kinase: Counter Assay (AID 686950).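 Note: no kinase present so only ADP-Glo detection of a fixed ADP amount is tested; luminescence from ADP-Glo reporting ADP in a fixed ATP and ADP mixture.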 The following applies: series mostly up to 76.9 µM. Put shortly: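 No kinase present; 0.08 mM ATP + 0.02 mM ADP in 50 mM Tris pH 7.5, 10 mM MgCl2, 150 mM NaCl, 1 mM DTT; 20 min compound preincubation, 60 min RT, ADP-Glo luminescence, normalized to ATP/ADP (max) and ATP-only (min).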
`C[C@@]12O[C@@H](C[C@]1(O)CO)n1c3ccccc3c3c4c(c5c6ccccc6n2c5c31)CNC4=O`: the molecule was classed as inactive.

`CC[C@H](CO)Nc1nc(NCc2ccccc2)c2ncn(C(C)C)c2n1`: the result was inactive. Turning to `CC(C)c1ccccc1Cc1cc(C(=O)Nc2ccc(S(=O)(=O)c3ccccc3C(C)(C)C)cc2)c(O)c(O)c1O`, the outcome was inactive. In the case of `CC(C)=CCCC(C)=CCCC(C)=CCSc1ccccc1C(=O)O`, the call was inactive.

Turning to `COc1cc(=C2C=c3ccccc3=N2)[nH]c1=Cc1[nH]c(C)cc1C`, the molecule was called inactive. Regarding `CNC(=O)c1cc(Oc2ccc(NC(=O)Nc3cc(C(C)(C)C)nn3-c3ccc4ncccc4c3)c(F)c2)ccn1`, the outcome was inactive. For `CN1CCN(c2ccc3nc(-c4c(N)c5c(F)cccc5[nH]c4=O)[nH]c3c2)CC1`, the molecule was classed as inactive.

Regarding `NC(=O)Nc1cc(-c2cccc(F)c2)sc1C(=O)N[C@H]1CCCNC1`, the molecule was called inactive.

Take `Cc1cc(Nc2cc(N3CCN(C)CC3)nc(Sc3ccc(NC(=O)C4CC4)cc3)n2)n[nH]1`: the molecule was classed as inactive. On to `CC(C)(C)c1cnc(CSc2cnc(NC(=O)C3CCNCC3)s2)o1`, for which the molecule was called inactive. With `CC(=O)c1c(C)c2cnc(Nc3ccc(N4CCNCC4)cn3)nc2n(C2CCCC2)c1=O`, the result was inactive. Then `COc1cc(OC2CCN(C)CC2)ccc1Nc1ncc2c(n1)n(C1CCCC1)c(=O)n2C`, with “inactive”; and `C=CC(=O)Nc1cc2c(Nc3ccc(F)c(Cl)c3)ncnc2cc1OCCCN1CCOCC1`, with “inactive”; and `CN(C)CC=CC(=O)Nc1cc2c(Nc3ccc(F)c(Cl)c3)ncnc2cc1O[C@H]1CCOC1`, with “inactive”. Turning to `c1cc(-c2cnn3cc(-c4ccc(OCCN5CCCCC5)cc4)cnc23)ccn1`, the molecule was classed as inactive. Then `COc1cc2c(Oc3ccc(NC(=O)C4(C(=O)Nc5ccc(F)cc5)CC4)cc3F)ccnc2cc1OCCCN1CCOCC1`, with “inactive”. Then `CNc1nccc(-c2cccnc2Oc2cc(C(=O)Nc3cccc(C(F)(F)F)c3)ccc2C)n1`, with “inactive”. With `C[C@@H](Oc1cc(-n2cnc3ccc(CN4CCN(C)CC4)cc32)sc1C(N)=O)c1ccccc1C(F)(F)F`, the result was inactive. Regarding `CCN1CCN(Cc2ccc(-c3cc4c(N[C@H](C)c5ccccc5)ncnc4[nH]3)cc2)CC1`, the outcome was inactive. On to `COC(=O)c1ccc2c(C(=Nc3ccc(N(C)C(=O)CN4CCN(C)CC4)cc3)c3ccccc3)c(O)[nH]c2c1`, for which the result was inactive. Take `CS(=O)(=O)N1CCN(Cc2cc3nc(-c4cccc5[nH]ncc45)nc(N4CCOCC4)c3s2)CC1`: the outcome was inactive.

With `C=CC(=O)N1CCC[C@@H](n2nc(-c3ccc(Oc4ccccc4)cc3)c3c(N)ncnc32)C1`, the molecule was classed as inactive. Under `COc1cc2c(Oc3ccc4[nH]c(C)cc4c3F)ncnc2cc1OCCCN1CCCC1` stands “inactive”; under `Cc1nc2cnc3ccc(C#Cc4cccnc4)cc3c2n1-c1ccc(C(C)(C)C#N)cc1`, “inactive”; under `C1=CCOCc2cc(ccc2OCCN2CCCC2)Nc2nccc(n2)-c2cccc(c2)OCC1`, “inactive”. For `CC[C@@H]1C(=O)N(C)c2cnc(Nc3ccc(C(=O)NC4CCN(C)CC4)cc3OC)nc2N1C1CCCC1`, the outcome was inactive.

For `Cc1ccc(C(=O)Nc2ccc(CN3CCN(C)CC3)c(C(F)(F)F)c2)cc1C#Cc1cnc2cccnn12`, the call was inactive. `Cc1[nH]nc2ccc(-c3cncc(OC[C@@H](N)Cc4ccccc4)c3)cc12`: the result was inactive. On to `C[C@@H](Oc1cc(-c2cnn(C3CCNCC3)c2)cnc1N)c1c(Cl)ccc(F)c1Cl`, for which the outcome was inactive. Under `CC(C)c1ccc(Cn2ccc3c4c(N)nc(NC5CC5)nc4ccc32)cc1` stands “inactive”.
